From PubChem BioAssay (EPA / NIEHS) come the findings set out here.

Active and inactive are the calls of the source. How the source made its calls: active means hit-call score of the fitted dose curve at least 0.9, where 1 is the maximum; inconclusive means response in the unintended direction; inactive means score below 0.9.

Sequence of Estrogen receptor beta (Homo sapiens) (Q92731 whole entry, looked up, the tested form may be a part): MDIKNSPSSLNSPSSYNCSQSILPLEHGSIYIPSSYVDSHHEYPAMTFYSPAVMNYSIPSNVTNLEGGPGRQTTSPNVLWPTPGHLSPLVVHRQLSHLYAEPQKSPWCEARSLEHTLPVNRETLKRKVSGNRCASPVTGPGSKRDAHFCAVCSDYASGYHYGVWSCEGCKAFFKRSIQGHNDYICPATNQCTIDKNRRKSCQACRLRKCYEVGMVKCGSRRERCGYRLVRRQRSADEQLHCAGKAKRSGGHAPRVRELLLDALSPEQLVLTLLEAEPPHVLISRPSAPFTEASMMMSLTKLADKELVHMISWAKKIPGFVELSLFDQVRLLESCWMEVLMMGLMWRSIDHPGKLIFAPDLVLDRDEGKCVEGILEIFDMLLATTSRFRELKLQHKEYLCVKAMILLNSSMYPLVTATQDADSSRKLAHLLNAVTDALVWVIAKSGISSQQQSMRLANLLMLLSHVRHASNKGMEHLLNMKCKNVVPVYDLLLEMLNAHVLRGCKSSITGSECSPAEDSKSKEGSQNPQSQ

The assay addresses Estrogen receptor beta (Homo sapiens) (UniProt Q92731). The assay can be described thus: OT_ER_ERbERb_1440: Odyssey Thera (OT) 24-hour HEK293T Protein-Complementation Assay for Estrogen Receptor-beta/-beta Homodimer (AID 2283380).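 Further: scored as signal increase over DMSO baseline for both agonists and antagonists.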 How it is done:
OT_ER_ERbERb_1440 is a cell-based assay that uses HEK293T, a human kidney cell line, with measurements taken at 24 hours after chemical dosing in a 384-well plate.OT_ER_ERbERb_1440 is one of one assay component(s) measured or calculated from the OT_ER_ERbERb_1440 assay. It is designed to make measurements of protein fragment complementation, a form of binding reporter, as detected with fluorescence intensity signals by Protein-fragment Complementation technology.Data from the assay component OT_ER_ERbERb_1440 was analyzed into 1 assay endpoint. This assay endpoint, OT_ER_ERbERb_1440, was analyzed in the positive analysis fitting direction relative to DMSO as the negative control and baseline of activity. Using a type of binding reporter, measures of receptor for gain-of-signal activity can be used to understand the binding at the pathway-level as they relate to the gene ESR2. Furthermore, this assay endpoint can be referred to as a primary readout, because the performed assay has only produced 1 assay endpoint. To generalize the intended target to other relatable targets, this assay endpoint is annotated to the nuclear receptor intended target family, where the subfamily is steroidal.
Protein-fragment complementation assay, or PCA, is a method for the identification and quantification of protein-protein interactions. In the PCA, the proteins of interest ("bait" and "prey") are each covalently linked to fragments of a third protein (e.g. DHFR, which acts as a "reporter"). Interaction between the bait and the prey proteins brings the fragments of the reporter protein in close proximity to allow them to form a functional reporter protein whose activity can be measured. The OT ER beta / ER beta assay is a homodimer PCA of the ligand binding domain (LBD; amino acids 310-547) of human ER beta stably expressed in HEK293T cells. […] Cells are fixed in 4 percent formaldehyde and stained with Draq5 (BioStatus) to identify cells prior to signal detection. Fluorescent signal in the basal state of the assay is very low and is primarily punctuate and cytoplasmic. Modulation of this assay is quantified as an increase in mean fluorescence intensity in the nucleus (for agonists) or in the nucleus and cytoplasm (antagonists) relative to vehicle controls, and can be quantified on a high content imaging device or a laser scanning cytometer. The latter instrument is favored for this assay because of the rapid mode of data acquisition, the ability to acquire data from the entire cell population in a well (as opposed to a fraction of the well on the high content devices) and the larger dynamic range typically achieved with this instrument. To assess sensitivity of the ER beta/ER beta LBD assay to ligand, cells were treated with the ER agonist 17- beta-estradiol (E2) in 10-point concentration- response format for 24 hours and monitored response on a laser scanning plate cytometer (Acumen eX3; TTP Lab Tech).
Take `CCCC(=O)OCC`: the compound was classed as inactive. In the case of `O=C(O)c1cccc(N(Cc2cccnc2)c2ccc(OC(F)F)c(OC(F)F)c2)c1`, the outcome was inactive. On the same count and under the same terms, to `C=CCCCCCCCCC(=O)O` belongs “inactive”; to `COC(=O)c1c(Cl)c(Cl)c(C(=O)OC)c(Cl)c1Cl`, “inactive”.

As to `COc1ccc2sc(C(=O)Nc3nnn[nH]3)c(OC(C)C)c2c1`, the call was inactive.

As to `Cn1c(=O)cc(Oc2ccc(F)cc2F)c2cnc(NCC(C)(C)O)nc21`, the compound was called inactive.

For the compound `C=CC(=C)CCC=C(C)C`, the outcome was inactive.

Consider `Cc1c(-c2cccnc2)c2ccccc2n1CCCCC(=O)O`, for which the outcome was inactive.

Take `O=C1OC(=O)C2C3C=CC(C3)C12` (stereo not given): the compound was classed as inactive. Still for that read-out and setting: the entry for `COCCOCCOCCOC` is “inactive”; for `CCN(C(=O)c1cc(C)cc(OC[C@H](C)Nc2ccncc2)c1)C(C)C` it is “inactive”. Still for that read-out and setting: to `CCNc1ccccc1` belongs “inactive”. As for `Cc1[nH]cnc1C[C@H]1CCc2c(C)c3ccccc3n2C1=O`, the compound was classed as inactive. Regarding `CCCCCCCCO`, the compound was called inactive. The same measure, in the same setting: to `CC[C@H](C)C(=O)O[C@H]1C[C@@H](C)C=C2C=C[C@H](C)[C@H](CC[C@@H]3C[C@@H](O)CC(=O)O3)[C@H]21` belongs “inactive”; to `COc1cccc(-c2ccc(/C=C\CN3CCCCCC3)cc2Cl)c1`, “inactive”. Same read-out and setting: the entry for `CCc1cc(SCc2sc(-c3ccc(C(F)(F)F)cc3)nc2CN2CCN(c3ccc(OC)cc3)CC2)ccc1OCC(=O)O` is “inactive”; for `CCOCCO` it is “inactive”; for `C1=CCCC=CCCC=CCC1` it is “inactive”. Same read-out and setting: the entry for `O=C(NS(=O)(=O)/C=C/c1ccccc1)c1ccc(F)cc1Cl` is “inactive”. Turning to `CCCN(C1CCN(C(=O)C2CCNCC2)CC1)[C@@H]1CCc2ccc(OC)cc2C1`, the AC50 (commonly the concentration giving half of the maximal activity seen) was 59.7 µM (active). In the case of `CC(C)CC(C)(O)C#CC(C)(O)CC(C)C` (stereo not given), the call was inactive. In the case of `Nc1cccc(N)c1`, the result was inactive.

In the case of `CCC(C)(C)C(=O)O[C@H]1C[C@@H](C)C=C2C=C[C@H](C)[C@H](CC[C@@H]3C[C@@H](O)CC(=O)O3)[C@H]21`, the outcome was inactive. `NC(=O)NO`: the result was inactive. As for `CCCCCCCCCCCCCCCO`, the compound was classed as inactive. Consider `CCOc1cccc(-n2cc(C(=O)N3CCN(c4cc(C(=O)O)c5ccccc5c4)CC3)nc2-c2ccc(C)cc2)c1`, for which the compound was classed as inactive. On to `CC(C)(O)c1coc(S(=O)(=O)NC(=O)Nc2c3c(cc4c2CCC4)CCC3)c1`, for which the result was inactive.

Take `Clc1nc(Cl)c(Cl)c(Cl)c1Cl`: the result was inactive. Regarding `CC(C)=CCCC(C)=CC=O`, the call was inactive.

For `O=C1CCC(N2C(=O)c3ccccc3C2=O)C(=O)N1` (stereo not given), the call was inactive. Consider `CC(C)=CCCC(C)CCO` (stereo not given), for which the compound was called inactive. Consider `O=C(O)CC(O)C(=O)O` (stereo not given), for which the result was inactive. `O=C(O)CCN(C1(C(=O)NO)CCCC1)S(=O)(=O)c1ccc(Oc2ccc(F)cc2)cc1`: the compound was called inactive. The same measure, in the same setting: to `CC(=O)OC[C@H]1O[C@@](COC(C)=O)(O[C@H]2O[C@H](COC(C)=O)[C@@H](OC(C)=O)[C@H](OC(C)=O)[C@H]2OC(C)=O)[C@@H](OC(C)=O)[C@@H]1OC(C)=O` belongs “inactive”; to `CC[C@H]1CC[C@H](NCc2cc3c(cc2OC)[C@H]2C[C@H]2C(=O)N3C)[C@H](c2ccccc2)N1`, “inactive”; to `O=P(OC(CCl)CCl)(OC(CCl)CCl)OC(CCl)CCl`, “inactive”.

Regarding `CCn1nc(Cc2ccccc2)cc1C1CCN(C[C@H]2C[C@H](N(C)[C@@H](C(=O)O)C(C)C)C[C@@H]2c2cccc(F)c2)CC1`, the call was inactive. `Cc1ccc(N)cc1O`: the compound was classed as inactive. Consider `COc1ccc(/C=C/S(=O)(=O)NC(=O)c2ccc(C)cc2Cl)cc1`, for which the compound was called inactive.
